Sampled rows, rich in hits. Any-hit rate of the full collection: about 10%.
G9a block: blocks human histone lysine methyltransferase G9a | Q96KQ7 | G9a H3K9 monomethylation, AlphaScreen, 2 h | Potency, µM (titrated, usually from 102 µM), for the others: at the highest dose activity, negative = inhibition, actives largely listed as inhibitors | 350,000 tested, 8.8% active | AID 504332; also: potency is read from the fitted curve at half-maximal effect; % is scaled to controls: 0 for no effect and ±100 for the full control effect; nearly all actives have a fitted effect of over 75% in size
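Methyltransferase reactions run at room temperature for 2 h (20 nM enzyme, 500 nM biotin-H3K9 peptide, 20 uM SAM) after a 15 min compound preincubation; product detected by AlphaScreen beads and anti-H3K9me1 antibody.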
JMJD2A Tudor: JMJD2A Tudor domain (human) inhibition | O75164 | AlphaScreen JMJD2A-Tudor / H3K4me3 peptide binding | 390,000 tested, 4.4% active | Potency, µM (highest dose often 114 µM), without a hit: top-dose activity change, negative = inhibition, actives largely listed as inhibitors; also: potency is read from the fitted curve at half-maximal effect; % is scaled to controls: 0 for no effect and ±100 for the full control effect; nearly all actives have a fitted effect of over 50% in size
CtBP-E1A inh: inhibitors of CtBP/E1A interaction | AID 651724 | activity change, % (test concentration not listed) | 340,000 tested, 0.49% active | AlphaScreen GST-E1A/His-CtBP binding, 1536-well; stronger effect = lower value; in the data active = activity change below about -65%; inconclusive = mostly about -30% to -63%; also: % is scaled to controls: 0 for no effect and ±100 for the full control effect
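AlphaScreen with 125 nM GST-E1A and 125 nM His-CtBP (5X stocks) in Tris pH 8.0, 300 mM NaCl, BSA, Tween 20, TCEP. Compounds preincubated 2 h at 37 deg C, then glutathione donor/nickel acceptor beads added for 1 h at 37 deg C in dark.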
BAZ2B block: inhibitors of human BAZ2B bromodomain; 360,000 tested, 4.4% active; Q9UIF8; Potency, µM (doses to about 114 µM), for the others: at the top dose activity change, negative = inhibition, hits mostly inhibitors; AID 504333; AlphaScreen BAZ2B-H3K14Ac peptide displacement; also: potency is read from the fitted curve at half-maximal effect; % is scaled to controls: 0 for no effect and ±100 for the full control effect; nearly all actives have a fitted effect of over 60% in size
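In this displacement format the biotinylated H3(5-23) peptide acetylated at Lys14 serves as ligand at 50 nM, with BAZ2B at 50 nM in PBS pH 7.4 containing 0.01% Tween-20. Donor and acceptor beads are 10 ug/mL final.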
HP1b chromo inh: HP1-beta chromodomain-methylated histone interaction inhibition | AlphaScreen HP1-beta / biotin-H3K9me3 peptide binding | 390,000 tested, 0.56% active | Potency, µM (top dose mostly 114 µM), inactives show top-dose activity change, negative = inhibition, usual class: inhibitors; also: potency is read from the fitted curve at half-maximal effect; nearly all actives have a fitted effect of over 70% in size
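HP1-beta protein (50 nM final) preincubated 30 min at room temperature with biotinylated H3(1-18)K9me3 peptide (50 nM) in PBS pH 7.4, 0.01% Tween-20, then compound added for 30 min. AlphaScreen streptavidin donor/nickel chelate acceptor beads (10 ug/mL final), 30 min dark, luminescence read.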
Six1-Eya2 blk: blocks human Six1 binding to Eya2; Q15475+O00167; 360,000 tested, 0.56% active; AlphaScreen GST-Six1/His-Eya2 binding, biochemical; stronger effect = lower value; AID 651725; activity change, % (no concentration beside the values); in the data active = activity change below about -65%; inconclusive = mostly about -30% to -63%; also: % is scaled to controls: 0 for no effect and ±100 for the full control effect
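Six1/Eya2 binding was read as AlphaScreen signal after compounds were pinned into GST-Six1 plus His-tagged Eya2 (5X stock 250/500 nM) in pH 8.0 Tris/NaCl/TCEP buffer, beads added, then incubated 1 h, 37 C, dark.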
The depositor's hits bear a star; ? = inconclusive; . = not tested or not shown; ! = not confirmed by another sample; [ ] = remark or other dose. Unless noted, calls follow the shape of the dose curve; as a rule, active = well fitted inhibition curve with a large enough effect; inconclusive = small, poorly fitted or top-dose-only effect; inactive = no such curve, though single readings can be large or run the other way.

SMILES | G9a block | JMJD2A Tudor | CtBP-E1A inh | BAZ2B block | HP1b chromo inh | Six1-Eya2 blk
OC(COc1cccc2ccccc12)CN1CCOCC1 (stereo unspecified) | . | -8% | -5 | . | 21% | 1
CC(=O)NC(c1ccc(Cl)cc1Cl)c1ccc2cccnc2c1O (stereo unspecified) | . | 28µM* | -88* | 28µM* | -3% | -90*
Cc1ccc(-c2c3c([nH]c(=S)c2C#N)CCCC3)o1 | 4.5µM* | 40µM* | -23 | 50µM* | ? | -20
COCCNC(=O)c1cc2c(=O)n3cccc(C)c3nc2n1C | 28µM* | 6% | 5 | 0% | 38% | 2
COc1cc(-c2noc(C)c2C#CC2(N)CCCCC2)cc(OC)c1OC | 14µM* | -24% | -2 | ? | 24% | 0
COCC1CCN(Cc2c(C(=O)N3CCc4ccccc4C3)nc3ccc(Cl)cn23)C1 (stereo unspecified) | 40µM* | -27% | 0 | -34% | 25% | -3
C#C[C@]1(O)CCC2C3CCC4=CC(=O)CCC4C3CC[C@@]21C (stereo partly specified) | -4%[2.33 µM] | . | . | . | . | .
CN(C)NC(=S)NC1CCS(=O)(=O)C1 (stereo unspecified) | 50µM* | 32µM* | 2 | -16% | 10% | -13
Cc1nc(N)sc1N=Nc1ccccc1C(F)(F)F | 40µM* | 50µM* | 0 | 28µM* | 35µM* | -25
C#CCOCCOCCOCCNc1nc(N2CCN(C(=O)[C@H]([C@@H](C)CC)n3cc([C@@H](N)CO)nn3)CC2)nc(N2CCN(C(=O)[C@H](Cc3ccc(O)cc3)n3cc([C@@H](N)C(C)CC)nn3)CC2)n1 (stereo partly specified) | ? | 35µM* | . | 35µM* | 39% | -24
CN1CC[C@H](c2c(O)cc(O)c3c(=O)cc(-c4ccccc4Cl)oc23)[C@@H](O)C1 | . | -34% | . | . | -2% | .
CCOC(=O)c1ccccc1NC(=O)c1cnc(N2CCOCC2)c2ccccc12 | 50%[59 µM] | 54% | . | 13% | 64%[57 µM] | .
CN(C)S(=O)(=O)N(CC(=O)NCCSc1ccccc1)c1ccccc1 | -2%[59 µM] | -7% | . | 0% | 21% | .
Cn1cc(Cl)c(-c2n[nH]c(=S)n2-c2ccc(F)cc2)n1 | 7.9µM* | ? | 6 | -3% | 47% | 5
COc1ccc(-c2cc(=O)oc3c(C)c(OC(C)C(=O)NCc4ccccn4)ccc23)cc1 (stereo unspecified) | 13%[12.7 µM] | -18% | -1 | -7% | 9% | 1
CCN1CCN(c2oc(-c3ccc(COc4ccccc4C)o3)nc2C#N)CC1 | 5%[59 µM] | 50µM* | . | 11% | ? | .
O=C(NC(=S)NCc1ccc2c(c1)OCO2)c1ccccc1 | ? | -29% | -3 | ? | -10% | -10
CCC1CCCCN1S(=O)(=O)c1cc2c3c(c1)CC(=O)N3CCC2 (stereo unspecified) | 2%[59 µM] | -12% | . | -8% | 29% | .
C[C@@H](NC(=O)[C@@H]1Cc2ccccc2CN1C(=O)OC(C)(C)C)C(=O)NC1CCCCC1 | 79µM* | -2% | -2 | 12% | 39% | -3
Cc1cc(C)c2c(c1)[C@@H]1C=CC[C@@H]1[C@H](c1ccc(S(=O)(=O)N3CCOCC3)cc1)N2 | 3.5µM* | ? | -6 | -10% | 1% | 1
CCn1c(SCC(=O)N(C)C)nc2cc(S(=O)(=O)N3CCOCC3)ccc21 | ? | 1% | 6 | 5% | 28% | -1
Cc1ccc(NC(=O)CCCCCC2NC(=O)NC2C)cc1 (stereo unspecified) | ? | 0.35µM* | 7 | 0.79µM* | 1.1µM* | 2
O=c1[nH]c(=O)c2[nH]c(=S)n(-c3ccccc3)c2[nH]1 | . | 40µM* | 1 | . | -7% | 4
Oc1cc(CNCc2ccccc2)c(O)cc1CNCc1ccccc1 | . | 7.9µM* | -11 | . | 32µM* | -10
CC1CCN(S(=O)(=O)c2ccc3c(c2)N(CC(=O)NCCN(C)C)C(=O)CO3)CC1 | -3%[59 µM] | 2% | . | 2% | 37% | .
SMILES | G9a block | JMJD2A Tudor | CtBP-E1A inh | BAZ2B block | HP1b chromo inh | Six1-Eya2 blk
CCN(CC)C(=O)[C@H]1CC(CC(=O)NC/C=C(\C)CCC=C(C)C)C(=O)N2CCc3c([nH]c4ccc(OC)cc34)[C@]12C (stereo partly specified) | . | 50µM* | -18 | . | ? | -23
COc1ccc(/C=C/C(=O)Nc2cc(S(=O)(=O)N3CCCCC3)ccc2N2CCCCC2)cc1OC | 4%[59 µM] | -17% | 2 | 4% | 35% | 0
Cc1ccc(OCCCCn2cnc3ccccc32)c(C)c1 | 7.9µM* | 1.6µM* | 6 | 25µM* | ? | -2
O=C(Nc1cccc(Cl)c1)Nc1ccc2nccnc2c1 | 50µM* | 3% | -24 | -22% | 32% | -10
Cc1ccc(NC(=O)C2CCCN(S(=O)(=O)c3ccc(F)cc3)C2)cc1 (stereo unspecified) | -4%[59 µM] | -9% | . | -1% | 40% | .
CC(C)OC(=O)c1c(NC(=O)Cn2cnc([N+](=O)[O-])n2)sc2c1CCCC2 | 16µM* | -16% | 0 | -3% | -23% | -5
N#Cc1c(N2C(=O)C3C4C=CC(C4)C3C2=O)sc2c1CCC2 (stereo unspecified) | -17%[12.7 µM] | -13% | -4 | 8% | 29% | 4
CCCOc1cccc(C(=O)NC(=S)Nc2ccc(N3CCN(C)CC3)cc2)c1 | -16%[59 µM] | ? | 1 | -12% | ? | 17
O=S(=O)(NN1CCOCC1)c1cc(Cl)cc(Cl)c1O | 30% | -19% | -3 | 4% | 15% | -16
Cc1ccc(NC(=O)CN(C)C(=O)Cc2ccc3c(c2)CCC3)cc1 | 50µM* | -1% | 7 | 9% | 32% | -6
O=C(O)CCCCCNS(=O)(=O)c1c(Cl)cccc1Cl | -29%[12.7 µM] | -19% | 3 | -8% | 37% | 2
c1ccc(CN2CCOCC2)nc1 | . | 11µM* | 7 | . | 10% | -18
O=C(NNC(=O)c1ccccc1F)c1ccc(NS(=O)(=O)c2ccc(F)cc2)cc1 | -9% | -14% | 5 | 7% | 29% | -5
Cc1cccc(NC(=O)Cn2c(=O)n(CCC(=O)N3CCc4ccccc4C3)c(=O)c3ccccc32)c1 | -9%[59 µM] | -24% | . | -2% | 1% | .
CCOC(=O)N1CCc2c(sc(NC(=O)CN3CCOCC3)c2C#N)C1 | . | -14% | 6 | -1% | 14% | 2
O=C(COC(=O)c1cc(S(=O)(=O)N2CCOCC2)ccc1Cl)c1ccc[nH]1 | . | . | 10 | . | . | -20
COc1ccc(S(=O)(=O)N2CCOCC2)cc1NC(=O)CCNC(=O)c1ccc(Cl)cc1 | -32% | -6% | 6 | 6% | 29% | 1
N#CCc1ccc(Oc2ncc(C(F)(F)F)cc2Cl)cc1 | 48% | 0% | -17 | 33% | -7% | -12

Assay outcomes from PubChem BioAssay.
